Only some compounds are listed: those with a hit (about 12% of all), similar ones and a draw of the others.
G9a block: blocks human histone lysine methyltransferase G9a. AID 504332. 8.8% of 350,000 active. Potency, µM (titrated, usually from 102 µM), for inactives: at the highest dose activity, negative = inhibition, most hits filed as inhibitors. Q96KQ7. G9a H3K9 monomethylation, AlphaScreen, 2 h; note: % is set by controls: 0 for no effect and ±100 for the full control effect; nearly all actives have a fitted effect of over 75% in size
Target sequence (Q96KQ7 913-1193 limits assumed): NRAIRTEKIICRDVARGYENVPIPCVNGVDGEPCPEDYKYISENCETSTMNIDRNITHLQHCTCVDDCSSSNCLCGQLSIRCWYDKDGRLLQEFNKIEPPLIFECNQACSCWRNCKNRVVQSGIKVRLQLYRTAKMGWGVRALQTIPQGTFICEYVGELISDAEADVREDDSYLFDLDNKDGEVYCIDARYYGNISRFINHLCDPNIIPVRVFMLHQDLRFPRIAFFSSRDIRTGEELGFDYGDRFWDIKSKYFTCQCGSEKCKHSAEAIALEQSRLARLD
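Readings reflect AlphaScreen signal from monomethyl-H3K9 antibody detection. HMT at 20 nM; substrate b-H3K9 500 nM; cofactor SAM 20 uM; 2 h RT reaction; compounds tested as titrations in qHTS with 15 min preincubation.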
JMJD2A Tudor: inhibitors of human JMJD2A Tudor domain; 4.4% of 390,000 active; AID 504339; Potency, µM (highest dose often 114 µM), inactives show at the top dose activity change, negative = inhibition, most hits filed as inhibitors; AlphaScreen JMJD2A-Tudor / H3K4me3 peptide binding; O75164; note: % is set by controls: 0 for no effect and ±100 for the full control effect; nearly all actives have a fitted effect of over 50% in size
HP1b chromo inh: inhibitors of HP1-beta chromodomain binding to methylated histone tails. AlphaScreen HP1-beta / biotin-H3K9me3 peptide binding. Potency, µM (series often up to 114 µM), without a hit: at the top dose activity change, negative = inhibition, most hits filed as inhibitors. 0.56% of 390,000 active; note: nearly all actives have a fitted effect of over 70% in size
Target sequence (P83916 whole entry, looked up): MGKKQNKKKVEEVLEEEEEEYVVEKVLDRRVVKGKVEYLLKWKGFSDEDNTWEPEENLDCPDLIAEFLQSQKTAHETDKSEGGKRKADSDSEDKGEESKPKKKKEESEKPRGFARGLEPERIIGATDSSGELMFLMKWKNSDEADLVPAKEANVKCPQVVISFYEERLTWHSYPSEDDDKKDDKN
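HP1-beta protein (50 nM final) preincubated 30 min at room temperature with biotinylated H3(1-18)K9me3 peptide (50 nM) in PBS pH 7.4, 0.01% Tween-20, then compound added for 30 min. AlphaScreen streptavidin donor/nickel chelate acceptor beads (10 ug/mL final), 30 min dark, luminescence read.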
BAZ2B inh: inhibitors of human BAZ2B bromodomain. Potency, µM (highest dose often 114 µM), inactives show top-dose activity change, negative = inhibition, actives largely listed as inhibitors. AID 504333. Q9UIF8. 4.4% of 360,000 active. AlphaScreen BAZ2B-H3K14Ac peptide displacement; note: % is set by controls: 0 for no effect and ±100 for the full control effect; nearly all actives have a fitted effect of over 60% in size
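Inhibition is scored as reduced AlphaScreen emission. The BAZ2B/b-H3(5-23)K14Ac complex (50 nM each) in PBS pH 7.4, 0.01% Tween-20 meets compound (up to 110 uM) for 30 min at RT before bead addition.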
Sfp inh: blocks B. subtilis Sfp PPTase activity | Q9F4F7 | Biochemical Sfp PPTase activity, qHTS | Potency, µM, without a hit: largest response in the series, negative = inhibition, most hits filed as inhibitors | 3.5% of 310,000 active;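 note: the enzyme is Sfp with the accession as filed and its product quenches rhodamine fluorescence; 0% = enzyme reaction without inhibitor and -100% = no enzyme wells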
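With Hepes-Na pH 7.6 buffer containing 10 mM MgCl2, Sfp (15 nM) modified BHQ-2-YbbR (12.5 uM) using rhodamine-CoA (5 uM). Two reads 30 minutes apart at 525/598 nm yielded each well's rate.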
L3MBTL1 inh: blocks human L3MBTL1 | Q9Y468 | AlphaScreen L3MBTL1–H3K9me1 peptide binding | Potency, µM (series often up to 57.1 µM), for inactives: top-dose activity, negative = inhibition, hits mostly inhibitors | 0.66% of 230,000 active | AID 485360; note: % is set by controls: 0 for no effect and ±100 for the full control effect; nearly all actives have a fitted effect of over 60% in size
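AlphaScreen assay: L3MBTL1 (50 nM final) was preincubated 30 min at room temperature with biotinylated H3(1-15)K9me1 peptide (75 nM final), then 30 min with library compounds; streptavidin donor and nickel chelate acceptor beads (10 ug/mL final) added, 30 min dark.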
Active calls of the source: *; ? = inconclusive; . = no result shown; [ ] = remark or other dose. Calls come from the whole dose curve; as a rule, active = well fitted curve in the direction sought with a large enough effect; inconclusive = small, poorly fitted or top-dose-only effect, or another doubt; inactive = no such curve, though single readings can be large; an effect the other way counts as inactive or inconclusive. Potency is the fitted concentration of half-maximal effect.

SMILES	G9a block	JMJD2A Tudor	HP1b chromo inh	BAZ2B inh	Sfp inh	L3MBTL1 inh
O=C(Oc1ccc(C(=S)N2CCOCC2)cc1)c1ccccc1F	25µM*	-10%	-2%	-26%	25µM*	-6%
CCCCNC(=O)CSc1nc(-c2ccc(OC)cc2)cc(C(F)(F)F)n1	-20%[59 µM]	-5%	25%	3%[57.1 µM]	.	.
O=C(Nc1ccc(CN2CCOCC2)cc1)c1ccc(-c2ccc(Cl)cc2Cl)o1	40µM*	-27%	3%	?	-4%	-18%
COc1ccc(-n2ncc(C(=O)Nc3ccc4c(c3)OCO4)c2C2CCN(C(=O)OC(C)(C)C)CC2)cc1	-27%[59 µM]	?	11%	-33%[57.1 µM]	.	.
O=C(Nc1ccc(N2CCCC2)c(Cl)c1)c1cccs1	28µM*	45µM*	?	45µM*	5%	-14%
Cc1cccc(NC(=O)C2CCCN(c3nnc(-n4c(C)ccc4C)s3)C2)c1C (centres undefined)	-1%[59 µM]	-19%	4%	-4%	.	.
O=C(NCCCN1CCCC1=O)c1ccc2c(c1)ncn2C1CCCCC1	-9%	-3%	36%	-2%	10%	3%
COc1ccc(Cn2c(CO)cnc2SCC(=O)Nc2ccc3c(c2)OCCO3)cc1	-6%[59 µM]	-31%	14%[57 µM]	?	.	.
COc1cc(Cl)c(NC(=O)CN2C(=O)c3cccnc3Sc3ccccc32)c(OC)c1	2%[59 µM]	-25%	6%	-6%	.	.
O=C(NCCCCc1ccccc1)c1nn(-c2ccccc2)nc1CO	35%[59 µM]	19%	56%	26%	.	.
CSCCC(NC(=O)c1ccccc1Cl)C(=O)Nc1cccc(S(=O)(=O)N2CCCC2)c1 (centres undefined)	45µM*	-4%	41%	-10%	.	-13%
CC(C)(C)[C@@H]1COC(=O)[C@H](Cc2ccc(F)cc2)CC/C=C\C[C@@H](CC(=O)N(CCO)Cc2ccccc2)C(=O)N1	.	-31%	29%	.	.	-2%
Cc1ccc(-c2nc(CCNC(=O)C(=O)Nc3ccc(C)c(Cl)c3)cs2)cc1	5%[59 µM]	-4%	26%[57 µM]	-1%	.	.
Cc1ccc(NC(=O)N2CCCc3ccccc32)cc1	6%	-29%	-21%	8%	14%	0%
Cc1cccc(NC(=O)CSc2cn[nH]n2)c1	40µM*	5%	36%	3%	17%	.
O=C1C2CCCN2C(=S)N1c1cc(Cl)ccc1Cl (centres undefined)	?	-18%	?	-3%	.	4%
COc1cc2c(cc1OC)CN(Cc1cc(=O)n3c(-c4ccccc4)csc3n1)CC2	25µM*	-20%	32%	-4%	-17%	.
CCn1c(NC(=S)Nc2ccccc2)nc2ccccc21	-9%[59 µM]	?	-14%	5.6µM*	-1%	?
CCNc1ncc2nc(-c3ccc(OC)cc3)c(=O)n(Cc3ccc(F)cc3)c2n1	0%[0.501 µM]	.	.	.	3%	.
O=C1/C(=N\S(=O)(=O)c2cccs2)C([n+]2ccccc2)=C([O-])c2ccccc21	1%[59 µM]	-3%	28%	?	16%	.
COc1cccc(CNC(=O)CN2C(=O)N(c3ccc(C)cc3C)S(=O)(=O)c3ccccc32)c1OC	0%[59 µM]	-22%	-7%	-14%	.	.
COc1ccc(C(=O)COC(=O)c2ccc(Cl)nc2)cc1OC	?	-3%	31%	9%	.	4%
N#C/C(=C/c1cn(-c2ccccc2)nc1-c1cccc(OCc2ccc(F)cc2)c1)C(=O)NCCCn1ccnc1	1%[59 µM]	16µM*	-21%	10µM*	?	-27%
C=CCn1c(SCC(=O)O)nnc1-c1cccc(Cl)c1	2%[12.7 µM]	4%	55%	2%	15%	3%
CC(C(=O)NC1C(=O)N2C(C(=O)O)=C(CSc3nnnn3C)CSC12)n1cc(Br)cn1 (centres undefined)	28µM*	-23%	21%	50µM*	10%	.
SMILES	G9a block	JMJD2A Tudor	HP1b chromo inh	BAZ2B inh	Sfp inh	L3MBTL1 inh
COc1ccc(-c2nn(-c3ccccc3)cc2/C=N/Nc2cccc(C(=O)O)c2)cc1	22µM*	?	16%	-37%	7%	-1%
C=CC1=C(C)/C(=C/c2[nH]c(Cc3[nH]c(/C=C4\NC(=O)C(C)=C4C=C)c(C)c3CCC(=O)O)c(CCC(=O)O)c2C)NC1=O	.	.	.	.	40µM*	.
CC(C)OC(=O)c1nn2c(C(F)(F)F)cc(-c3ccc(Br)o3)nc2c1Br	35µM*	-22%	10%	-4%	1%	-10%
Clc1ccc(Cn2c(/C=C/c3ccco3)nc3ccccc32)cc1	3.2µM*	-26%	?	56µM*	40µM*	-22%
COc1ccc(-c2cc(C)no2)cc1S(=O)(=O)NC(C)C	0%[59 µM]	-9%	19%	2%	.	.
CN(C)C(CNC(=O)c1cnc(Cl)c(Cl)c1)c1ccccc1 (centres undefined)	?	20µM*	?	56µM*	?	.
CN(C(=S)NC(=O)Cc1ccccc1)c1ccccc1	.	-6%[57.1 µM]	21%	-10%	18µM*	9%
CCc1ccc(C(O)(c2ccccc2OC)C(CN2CCOCC2)c2ccccc2)cc1 (centres undefined)	45µM*	-23%	12%	.	-17%	.
CCC1OC(=O)C(C)[C@@H](O[C@H]2C[C@@](C)(OC)C(O)C(C)O2)C(C)[C@@H](O[C@@H]2OC(C)CC(N(C)C)C2O)[C@](C)(O)CC(C)/C(=N\OCOCCOC)[C@H](C)C(O)[C@]1(C)O (some centres undefined)	-2%[2.33 µM]	.	.	.	-1%	.
COc1ccc(-n2cc(C(=O)NC(C)c3ccccc3)c3ccccc3c2=O)cc1 (centres undefined)	?	?	-13%	-37%	.	.
C=CCn1c(=O)[nH]c2nc3cc(N=CN(C)C)c(C)cc3nc2c1=O	?	2%	37%	1%	50µM*	.
CCN(CC)c1cc(C)c2ccccc2n1	1.1µM*	?	36%	-1%	0%	6%
Cc1ccc(S(=O)(=O)N(C)CCCC(=O)Nc2ccc(F)cc2)cc1	-28%	-11%	38%	.	14%	.
CC(=O)c1ccc(Sc2ccc(C(C)=O)cc2)cc1	3%[59 µM]	10%	40%	2%	12%	68%
Cc1oc2ncn(CC(C)C)c(=O)c2c1C(=O)NC(C)c1ccccc1 (centres undefined)	-1%[59 µM]	-18%	3%	9%[57.1 µM]	.	.
O=C(O)c1cccc(NC(CNS(=O)(=O)c2ccc(Cl)cc2)c2ccccc2)c1 (centres undefined)	?	-23%	6%	79µM*	6%	-23%
CCOc1ccc(NC(=O)c2c(NC(=O)c3cccc(C)c3)sc3c2CCC3)cc1	-3%[59 µM]	-11%	52%	10%	.	.

Source: PubChem BioAssay (National Center for Advancing Translational Sciences (NCATS))
